These results are taken from ChEMBL document CHEMBL4888484, “Replenishing the malaria drug discovery pipeline: Screening and hit evaluation of the MMV Hit Generation Library 1 (HGL1) against asexual blood stage Plasmodium falciparum ,using a nano luciferase reporter read-out” (2022).

Out of some 150,000 compounds screened, about 540 (0.36%) showed an effect of 50% or more. Only a selection was taken, and strong results are over-represented in it overall.

The subject of this assay is Plasmodium falciparum. The experiment in a line: Primary screen in NF54 nanoGlo assay, in single point, at 2uM, 72h; a lower Z score goes with more inhibition. It is filed as functional, Erythrocyte. The note with it: timepoint 72 hour.
Broadly, the % Inhibition is the drop in the measured response relative to a control, in per cent. Regarding `COc1ccc2c(c1)[n+](CC(=O)c1ccc(-c3ccc(Br)cc3)cc1)c(CO)n2C`, the “% Inhibition” value is 70% and the Z score was -5.57.

With `CS(=O)(=O)N1C[C@H]2CC[C@@H](C1)N(C(=O)c1ccc3[nH]nnc3c1)C2`, the “% Inhibition” value is reported as -7% and the Z score came out at 1.17.

As to `CN1CC2(CCN(C(=O)c3ccccc3O)CC2)C[C@@H](c2ccccc2)C1=O`, the “% Inhibition” value is -14% and the Z score came out at 1.81.

Turning to `O=C(CN1C(=O)N[C@]2(CCc3cc(Cl)ccc32)C1=O)c1ccc2c(c1)OCO2`, the “% Inhibition” value is given as 0% and the Z score is given as -0.01.

Take `O=C(c1ccccc1Oc1ccccc1)N1CCO[C@]2(CNCCOC2)C1`: the “% Inhibition” value is given as 5% and the Z score amounted to -0.96.

For `CC(=O)Nc1c(-c2ccc(F)cc2)c(C)nn1-c1ccc(C(=O)Nc2nc(C)cs2)cc1`, the “% Inhibition” value was -1% and the Z score is reported as 0.19.

`OC[C@H]1CCCN(CCNc2ccc3cc(Cl)ccc3n2)C1`: the “% Inhibition” value is 12% and the Z score was -1.36.

Regarding `CNc1nc(N2C[C@H](C)[C@@](O)(C3CC3)C2)nc2c1CCC2`, the “% Inhibition” value was 100% and the Z score is on record as -0.11.

Take `Cc1ccc(CC[C@H]2Nc3ccccc3C(c3ccccc3)(c3ccccc3)O2)o1`: the “% Inhibition” value amounted to 81% and the Z score was -13.4.

`Cc1nn(C(C)(C)C)c2nc(C3CC3)cc(C(=O)N(C)Cc3cccc(C#N)c3)c12`: the “% Inhibition” value was -7% and the Z score is 1.44.

Turning to `Cc1cccc(S(=O)(=O)Nc2ccc3nc(NC(=O)c4ccccc4)sc3c2)c1`, the “% Inhibition” value was 37% and the Z score is on record as -0.65.

As to `C[C@H](Oc1ccccc1F)c1nnc2n1CCCC2`, the “% Inhibition” value came out at -9% and the Z score is on record as 1.39.

For `Cc1cc(C(=O)NCCOc2ccccc2)c(C)s1`, the “% Inhibition” value was -17% and the Z score amounted to 2.3.

Turning to `COCCNC(=O)CCc1cn(-c2ccccc2)nc1-c1ccc2c(c1)OCO2`, the “% Inhibition” value was found to be -10% and the Z score is on record as 1.35.

As for `COc1ccc(C(=O)N(Cc2ccc(OS(=O)(=O)c3ccc(F)cc3)cc2)C(C)C)c(OC)c1`, the “% Inhibition” value is -14% and the Z score is recorded as 1.5.

Regarding `CCOC(=O)c1nccc(C#N)c1Cl`, the “% Inhibition” value is on record as 40% and the Z score is given as -5.19.

For `COc1ccc(CC(=O)N2CC3(C[C@H](N4CCN(C)CC4)CO3)C2)cc1`, the “% Inhibition” value is -7% and the Z score amounted to 1.04.

With `Cc1cnc([C@H](C)N2CCC(S(=O)(=O)N3CCCC3)CC2)o1`, the “% Inhibition” value was -14% and the Z score is on record as 2.67.

As to `O=C(CN1CCCCC1)Nc1cc(C2CC2)nn1-c1ccccc1`, the “% Inhibition” value amounted to 1% and the Z score is recorded as -0.24.

Consider `COc1ccc(S(=O)(=O)c2c(N)n(Cc3ccc(C)cc3)c3nc4ccccc4nc23)cc1`, for which the “% Inhibition” value was found to be -6% and the Z score is given as 0.56.

`Cc1cc(-c2cc(O)cc(CC[C@H]3CCCCN3)c2)ccn1`: the “% Inhibition” value amounted to 84% and the Z score is reported as -8.44.

For `Cc1ccc2nc(-c3cc4ccccc4o3)cn2c1`, the “% Inhibition” value worked out at 61% and the Z score is recorded as -5.65.
